Measured values published in PubChem BioAssay AID618 (Sanford-Burnham Center for Chemical Genomics, 2007).
Screen size: about 87,000 compounds; about 540 (0.62%) were called active. The rule behind the calls is not given here. The list comes from a sample in which actives are over-represented; it also holds similar structures and randomly drawn compounds. Where a call stands in place of a potency, no number is given. Potency and affinity values are given separately.

Experiment: inhibitors of MT1-MMP promoter transcription, cell-based, luciferase reporter, luminescence (AID 618);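 note: actives suppress MT1-MMP promoter-driven transcription so potencies describe inhibitors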
Details: MT1-MMP promoter luciferase reporter cells

Structure (SMILES) | outcome
Cc1c(C(=O)OCCOC(C)C)[nH]c2c1C(=O)CC(c1ccco1)C2 (stereo not given) | active
COc1cc(C2c3c(oc4cc(C)c(C)cc4c3=O)C(=O)N2c2cc(C)ccn2)ccc1O (stereo not given) | inactive
O=C(Nc1cc(C(F)(F)F)ccc1N1CCOCC1)c1c(F)c(F)c(F)c(F)c1F | inactive
CCNc1nc(Oc2ccc(=O)[nH]n2)nc(N2CCOCC2)n1 | inactive
CC1(c2ccccc2)NC(=O)N(CC(=O)N2CCOCC2)C1=O (stereo not given) | inactive
O=C1CCCCCN1C(=O)c1cccc(C(=O)N2CCCCCC2=O)c1 | inactive
COc1ccc(C2=Nc3cc(C)ccc3OC2)cc1 | inactive
Cc1cccc(-c2noc(-c3ccc(F)cc3)n2)c1 | active
CCn1c(C)nc2cc(-c3nnc(-c4c(-c5ccccc5)noc4C)o3)ccc21 | inactive
Cc1cc(C)n(-c2ccc(C(=O)Nc3nc4ccccc4s3)cc2)n1 | inactive
COc1ccc(S(=O)(=O)Nc2cc(Cl)ccc2OC)cc1 | active
O=C1c2ccccc2-c2nccnc21 | inactive
COc1ccc(NC(=O)/C(Cl)=C(/Cl)S(=O)Cc2ccccc2)cn1 (stereo not given) | active
O=C(CSc1nc2ccccc2c(=O)n1NC(=O)Cc1ccccc1)NCc1ccco1 | inactive
O=C(CCn1c(=O)oc2ccccc21)Nc1cccc(Cl)c1 | inactive
COc1ccc(-c2nsc3c(N4CCN(C(=O)c5ccco5)CC4)ncnc23)cc1 | inactive
COc1cc(OC)cc(-n2nnnc2SCC(=O)N2CCCC2)c1 | inactive
CC1=CC(C)(C)Nc2ccc(OC(=O)c3cccnc3)cc21 | inactive
CC1=C(C#N)C(c2cccnc2)C2=C(CC(c3ccc(Cl)cc3)CC2=O)N1 (stereo not given) | inactive
COC(=O)c1cccc(NC(=O)c2cnoc2C)c1 | inactive
O=C(Nc1cccc(Cl)c1N1CCCC1)c1ccc(Br)o1 | inactive
Cc1nc2ncnn2c(N2CCC(C(=O)NCC3CCCO3)CC2)c1Cc1ccccc1 (stereo not given) | inactive
COc1ccccc1OCCSc1nnnn1-c1ccc(C)cc1 | inactive
Cc1ccc(-n2c(C)cc(/C=c3/sc4nc5ccccc5n4c3=O)c2C)cc1 | inactive

Structure (SMILES) | outcome
CCC1(C)Cc2c(sc3nn[nH]c(=O)c23)CO1 (stereo not given) | inactive
CCNc1nnc(-c2ccc(C)cc2)o1 | inactive
Cc1cc(C(=O)CN2C(=O)c3ccccc3S2(=O)=O)c(C)n1-c1ccccc1 | active
COc1cccc(N2CCN(c3ncnc4c3[nH]c3ccccc34)CC2C)c1 (stereo not given) | inactive
O=C1CC(c2ccc(S(=O)(=O)N3CCCCC3)cc2)CN1 (stereo not given) | inactive
CSCCC1C(=O)OC2(C)CC(C)(C)NC(=S)N12 (stereo not given) | inactive
Cc1ccc(-n2nc(-c3ccc(N)cc3)cc2N)cc1 | inactive
Cc1ccc(-c2nc3cc(NC(=O)C(C)C)ccc3o2)cc1C | inactive
COc1cc(C2C(C#N)=C(N)Oc3cc(O)ccc32)cc2c1OCO2 (stereo not given) | inactive
CN(CC(=O)NCCN1CCCCCC1)S(=O)(=O)c1cccc2nsnc12 | inactive
CC1CCc2nc(NC(=O)Cc3cccs3)sc2C1 (stereo not given) | inactive
S=c1sc2c(N3CCOCC3)ncnc2n1-c1ccccc1 | inactive
COc1cccc(C(=O)Nc2ccc(NC(=O)C(C)(C)C)cn2)c1 | active
COCCOC(=O)c1[nH]c2c(c1C)C(=O)CC(c1ccco1)C2 (stereo not given) | active
CN=c1scc(C)n1/N=C/c1ccc(O)c(O)c1O | inactive
CCOc1cc(/C=N/N=C(/N)c2nonc2N)cc(Br)c1OCc1ccc(Cl)cc1 | inactive
CCCC(=O)Nc1ccc(Cl)c(NC(=O)c2cccnc2)c1 | inactive
C[C@@H](NC(=O)c1coc(=O)c(Br)c1)c1ccccc1 | inactive
CC(=NCCCn1ccnc1)C1=C(O)c2ccccc2C1=O | inactive
Oc1c(C(c2ccco2)N2CCOCC2)sc2ncnn12 (stereo not given) | inactive
O=C(Nc1ccc(N2CCCC2=O)cc1)c1cccc(F)c1 | inactive
CCC(=O)c1ccccc1OCCCn1cncn1 | inactive
COCCNC(=O)Nc1ccc2nc(C)sc2c1 | inactive
Brc1cccc(-c2nc(-c3ccncc3)no2)c1 | inactive

Structure (SMILES) | outcome
O=C(CN1CCN(c2ccccn2)CC1)N1c2ccccc2Sc2ccc(C(F)(F)F)cc21 | inactive
Cc1c(NC(=O)c2ccccc2)c(=O)n(-c2ccccc2)n1C | inactive
COc1ccc(CCNC(=O)N2CCOCC2)cc1 | inactive
Clc1ccc(-n2ncc3c(N4CCCC4)ncnc32)cc1 | inactive
Cc1ccc2nc(SCC(=O)Nc3cc(C(F)(F)F)ccc3N3CCOCC3)[nH]c2c1 | active
CCOCCCNC(=O)c1ccc2c(c1)OCO2 | inactive
Cc1ccc(-c2nn3c(C)nnc3s2)cc1NC(=O)C(C)C | inactive
Cc1ccc(NC(=O)CN(C)C(=O)CSc2nc3ccccc3c(=O)n2Cc2ccco2)cc1 | inactive
CCOC(=O)c1c(NC(=O)CN(CC)CC)sc2c1CCC2 | inactive
CC(=O)Nc1ccc(-c2nnn(CC(=O)c3ccccc3)n2)cc1Cl | inactive
CCCCCCn1c(N2CCN(c3ccccc3)CC2)nc2c1c(=O)n(C)c(=O)n2C | inactive
O=C1CC(c2ccco2)c2ccc3ccccc3c2N1 (stereo not given) | inactive
CCn1ncc(Br)c1C(=O)Nc1ccc(F)cc1F | inactive
Clc1c(CSc2nc3ccccc3o2)nc2sccn12 | inactive
COCCN1C(=O)c2ccccc2C(C(=O)NCCCN2CCCC2)C1c1c[nH]c2ccccc12 (stereo not given) | inactive
Cc1cccc(C2N(c3ccc(F)cc3)C(=O)C3CCCN32)c1 (stereo not given) | inactive
Cc1cc(C)nc(NS(=O)(=O)c2ccc(Br)s2)c1 | inactive
CCOc1ccc(S(=O)(=O)NCCC2=CCCCC2)c2ccccc12 | inactive
Nc1ccc(O)c(-c2nc3ccccc3s2)c1 | inactive
COc1ccc(CCNc2oc(-c3ccco3)nc2C#N)cc1 | inactive
O=C(Nc1nncs1)C1COc2ccccc2O1 (stereo not given) | inactive
COc1cc(-c2nc(S(=O)(=O)c3ccc(C)cc3)c(N(C)C)o2)cc(OC)c1OC | inactive
CCOC(=O)N1CCN(C(=O)Cn2cc3c(n2)CCCC3)CC1 | inactive
CCOc1nc(C)ccc1-c1noc(-c2ccco2)n1 | inactive

Structure (SMILES) | outcome
CC1(C)N(OCc2ccccc2)C(=O)C(=O)N(OCc2ccccc2)C1(C)C | inactive
CCOC(=O)c1ccc(NC(=O)N2CCc3ccccc32)cc1 | inactive
S=C(Nc1ccccn1)c1ccccn1 | inactive
CC1CCc2nc(NC(=O)CN3CCOCC3)sc2C1 (stereo not given) | inactive
COc1cccc(OCCSc2nnc3sc4ccccc4n23)c1 | inactive
Cn1c(-c2ccccc2)cnc1SCC(N)=O | inactive
Cc1ccc(S(=O)(=O)NC(=O)Nc2c(C)n(C)n(-c3ccccc3)c2=O)cc1 | inactive
COC(=O)CCn1nnc(-c2cccs2)n1 | inactive
O=C(CCn1c(=O)[nH]c2ccsc2c1=O)N1CCN(c2cccc(Cl)c2)CC1 | inactive
Brc1ccc(OCc2nc(-c3ccccn3)n[nH]2)cc1 | inactive
CCN(CC)CCCNC(=O)c1cc(-c2ccc(Cl)cc2)on1 | inactive
c1ccc(-c2noc(C3CCCCC3)n2)nc1 | inactive
CS(=O)(=O)c1nc(-c2ccccc2)cc(C(F)(F)F)n1 | active
COc1cccc(-c2cn3nc(C)c(C)nc3n2)c1 | inactive
COc1cc(N2CCCC2)c(OC)cc1/C=c1/sc2nc3ccccc3n2c1=O | inactive
CCOc1cc(N2CCOCC2)c(OCC)cc1NS(=O)(=O)c1ccc(Cl)s1 | active
Nc1c(C(=O)Nc2ccccc2)sc2nc3c(c(-c4ccco4)c12)CCC3 | inactive
CNc1nnc(-c2ccncc2)s1 | inactive
Cn1c(=O)c2c(nc(SCC(=O)NCc3ccc4c(c3)OCO4)n2Cc2ccc(F)cc2)n(C)c1=O | inactive
Cc1c(C(=O)OCC2CCCO2)[nH]c2c1C(=O)CC(c1ccc(N(C)C)cc1)C2 (stereo not given) | inactive
Cc1cc(C(=O)Nc2ccc3c(c2)OCCO3)co1 | inactive
COc1ccc(OC)c(S(=O)(=O)NC2CCCCC2)c1 | inactive
CC(C)(C)c1ccc(C(=O)C=[N+]=[N-])cc1 | inactive
COCCCNC(=O)Cn1nnc(-c2ccccc2NC(=O)c2ccccc2F)n1 | inactive

Structure (SMILES) | outcome
CCc1nn(C(C)C(=O)NCCN2CCN(c3cccc(C)c3C)CC2)c(=O)c2cc3occc3n12 (stereo not given) | inactive
Nc1cc(=O)[nH]c(SCc2nc3ccccc3n2Cc2ccccc2)n1 | inactive
CCOc1ccccc1N1CC(C(=O)N2CCc3ccccc3C2)CC1=O (stereo not given) | inactive
Cc1cccc(N=C2NN=C(c3ccc4c(c3)OCCO4)CS2)c1 | inactive
CCc1nnc(NC(=O)c2cc3c(s2)CCCCC3)s1 | inactive
COc1ccccc1N(CC(=O)NC1CCCC1)C(=O)CCC(=O)Nc1cc(C)on1 | inactive
COc1ccc(CCNC(=O)C2CCN(S(C)(=O)=O)CC2)cc1OC | inactive
O=C1c2ccccc2NC(c2ccc(Cl)cc2Cl)N1Cc1ccccc1 (stereo not given) | inactive
COc1ccccc1C(=O)Nc1nc(-c2cccs2)c(NC(C)=O)s1 | inactive
CC(C)c1ccc2oc(-c3ccc(NC(=O)c4ncn[nH]4)cc3)nc2c1 | inactive
CC(=O)Nc1c(O)nc(SCC(=O)Nc2sc3c(c2C#N)CCCCCC3)[nH]c1=O | inactive
O=C(Nc1nnc(-c2ccco2)s1)c1ccccc1 | inactive
Cc1ccc(OCc2nc(-c3ccccn3)no2)cc1 | inactive
CCCCOc1ccc(CN2CCCCC2)cc1 | inactive
Cc1ccc(SCc2nc(-c3ccccc3)no2)cc1 | inactive
c1ccc(-c2noc(-c3ccccc3-c3ccccc3)n2)cc1 | inactive
CCCOc1ccc(-c2nnc(-c3ccncc3)o2)cc1 | inactive
O=C(Nc1ccc(N2CCOCC2)cc1)Nc1cnsn1 | inactive
CCOC(=O)c1ccc2nc3c(cc2c1)CCS3 | inactive
Cc1cccc(NC(=O)c2cnc3ccccn3c2=O)c1 | inactive
Cc1c(C(=O)NCc2ccoc2)oc2ccc3c(c12)C(=O)CC(C)(C)O3 | inactive
Cc1cc(Oc2ccc(C(C)(C)C)cc2)nc(N2CCOCC2)n1 | inactive
COc1cc(C)c(Cl)cc1S(=O)(=O)n1cnc(C)c1 | inactive
N#CC1=C(N)SC(N)=C(C#N)C1c1ccnc2ccccc12 | inactive
